Experimental findings from PubChem BioAssay (NCI) are described below.

Test systems include DU-145 prostate; K-562 leukemia; MALME-3M melanoma; MDA-MB-231 breast; RXF 393 renal; SF-268 CNS; SF-295 CNS; SF-539 CNS; UACC-257 melanoma; M14 melanoma.
Experiment in all cases: NCI-60 one-dose screen, 48 h (100 = growth as untreated, 0 = no growth, -100 = all killed)
What all share (conditions): 10 µM unless noted

“And” between values parts separate entries of the source, which are not always exact repeats. Identical values can stand only once. Compounds without any hit were thinned out: in the full panel of roughly 83,000, 20% have a hit.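 Each cell line was grown in a 96-well plate and treated with one concentration of compound for 48 hours. Values below 10 were considered active.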 Values without a mark were called inactive. The source made the active and inactive calls.

For `O=C1Nc2cc(-c3ccc(NS(=O)(=O)c4ccc(F)c(Cl)c4)cc3)ccc2/C1=C/c1ccc[nH]1`, the growth with DU-145 prostate is 20%; in the experiment on K-562 leukemia, 17.3%; in the experiment on MALME-3M melanoma, 50.3%; in the experiment on MDA-MB-231 breast, -6.71% (active); with RXF 393 renal it was 29.5%; in the experiment on SF-268 CNS, 60.1%. The growth with SF-295 CNS was 53.6%; in the experiment with SF-539 CNS, -34.8% (active); in the experiment on UACC-257 melanoma it was 29.7%; in the experiment on M14 melanoma, 48.4%.

`O=C(NN1C(=O)/C(=C/C=C/c2ccc([N+](=O)[O-])o2)SC1=S)c1ccc([N+](=O)[O-])cc1`: the growth with DU-145 prostate was -100% (active); in the experiment with K-562 leukemia, 4.2% (active); in the experiment with MALME-3M melanoma, -91.3% (active); with MDA-MB-231 breast it was -99.7% (active); with RXF 393 renal, -88.6% (active); in the experiment on SF-268 CNS, -82.3% (active). The growth was -97.5% (active) in the experiment on SF-295 CNS, -100% (active) in the experiment on SF-539 CNS, -82.2% (active) in the experiment on UACC-257 melanoma and -82.5% (active) in the experiment on M14 melanoma.

`CCCN(CCC)S(=O)(=O)c1ccc(C(=O)O)cc1.CCCN(CCC)S(=O)(=O)c1ccc(C(=O)O)cc1.[Cl][Pt+2][Cl].[NH2-].[NH2-]`: the growth was 13.2% in the experiment with DU-145 prostate; 9.96% (active) in the experiment with K-562 leukemia; -98.1% (active) with MALME-3M melanoma; -22.8% (active) in the experiment with MDA-MB-231 breast; -59.6% (active) in the experiment on RXF 393 renal; 17.5% with SF-268 CNS. Moreover, the growth in the experiment with SF-295 CNS is 32.9%; in the experiment on SF-539 CNS it was 15.6%; in the experiment on UACC-257 melanoma, -0.891% (active); with M14 melanoma it was 33%.

`O=C(CSc1nnc(-c2ccc(-c3nc4ccccc4[nH]3)cc2)o1)Nc1ccc(Cl)cc1`: the growth was 13.1% with DU-145 prostate; 10.7% in the experiment with K-562 leukemia; 29.1% in the experiment on MALME-3M melanoma; -24.9% (active) in the experiment on MDA-MB-231 breast; -61.7% (active) in the experiment on RXF 393 renal; 38.5% with SF-268 CNS. The growth with SF-295 CNS was 39%; with SF-539 CNS, -94.2% (active); in the experiment on UACC-257 melanoma, 48.9%; with M14 melanoma, -0.25% (active).

Turning to `O=C(OCCOCCO)N(c1cccc(Br)c1)c1nc(SCCN2CCOCC2)nc2c1cnn2CC(Cl)c1ccc(Br)cc1` (stereo not given), the growth is 41.3% with DU-145 prostate; 2.12% (active) in the experiment on K-562 leukemia; -29.1% (active) with MALME-3M melanoma; 1.49% (active) in the experiment with MDA-MB-231 breast; -30% (active) in the experiment with RXF 393 renal; 5.17% (active) with SF-268 CNS. Moreover, the growth was -66.6% (active) with SF-295 CNS, -25.2% (active) with SF-539 CNS, 2.33% (active) with UACC-257 melanoma and -14.1% (active) in the experiment on M14 melanoma.

Consider `C=CC(=O)N1CCN(c2ccc3nc4c(nc3c2C(F)(F)F)C(=O)c2ncccc2C4=O)CC1`, for which the growth is 23.6% in the experiment on DU-145 prostate; 3.62% (active) in the experiment on K-562 leukemia; -97.9% (active) with MALME-3M melanoma; -13.6% (active) with MDA-MB-231 breast; 44.1% in the experiment on RXF 393 renal; 21.3% in the experiment on SF-268 CNS. Further, the growth was 28.8% in the experiment on SF-295 CNS, -32.9% (active) in the experiment on SF-539 CNS, -82.7% (active) with UACC-257 melanoma and -59.9% (active) with M14 melanoma.

Turning to `Cn1cc(-c2cc(N)n3nc(-c4c[nH]c5ccccc45)cc3n2)c2cc(Cl)ccc21`, the growth with DU-145 prostate is -62.6% (active); in the experiment with K-562 leukemia it was 7.97% (active); in the experiment with MALME-3M melanoma, -78% (active); in the experiment on MDA-MB-231 breast, -85.5% (active); in the experiment with RXF 393 renal, -84.7% (active); in the experiment with SF-268 CNS, -46.3% (active). For the same compound, the growth in the experiment with SF-295 CNS was -88% (active); with SF-539 CNS, -92.2% (active); in the experiment with UACC-257 melanoma, -84.3% (active); with M14 melanoma it was -75.5% (active).

Take `COc1ccc2[nH]c(O)c(N=Nc3nc(-c4ccc(C#N)cc4)cs3)c2c1`: the growth in the experiment on DU-145 prostate is 52.9%; in the experiment with K-562 leukemia, 67.7%; in the experiment with MALME-3M melanoma, 15.1%; in the experiment with MDA-MB-231 breast, 59.7%; in the experiment on RXF 393 renal it was 38%; in the experiment on SF-268 CNS, 82.6%. Moreover, the growth is 68.8% with SF-295 CNS, 48.9% in the experiment with SF-539 CNS, 70.6% with UACC-257 melanoma and 82.3% in the experiment on M14 melanoma.

As to `COC(=O)c1c(C(=O)OC)c2ccc3c4ccccc4ccc3n2c1C(=O)OC`, the growth in the experiment with DU-145 prostate is 121%; with K-562 leukemia, 117%; in the experiment on MALME-3M melanoma, 96%; in the experiment with MDA-MB-231 breast it was 110%; in the experiment on RXF 393 renal it was 74.9%; in the experiment with SF-268 CNS, 103%. Moreover, the growth was 93.5% in the experiment on SF-295 CNS, 99.3% in the experiment with SF-539 CNS, 101% with UACC-257 melanoma and 102% in the experiment on M14 melanoma.

`COc1ccc(-c2cc(C(=O)Oc3ccc(C=O)cc3OC)nn2-c2ccc(S(C)(=O)=O)cc2)cc1`: the growth in the experiment with DU-145 prostate was 110%; in the experiment with K-562 leukemia, 96.1%; in the experiment with MALME-3M melanoma, 105%; in the experiment on MDA-MB-231 breast it was 94.3%; in the experiment with RXF 393 renal, 122%; with SF-268 CNS it was 103%. Besides, the growth is 110% with SF-295 CNS, 106% in the experiment with SF-539 CNS, 115% with UACC-257 melanoma and 117% with M14 melanoma.

With `COc1ccc(-c2cc(C(=O)OCc3ccc(Br)cc3)nn2-c2ccc(S(C)(=O)=O)cc2)cc1OC`, the growth in the experiment on DU-145 prostate was 86.4%; with K-562 leukemia, 79.9%; with MALME-3M melanoma, 106%; in the experiment on MDA-MB-231 breast, 70.5%; in the experiment with RXF 393 renal it was 62%; with SF-268 CNS it was 66.5%. For the same compound, the growth is 81.4% with SF-295 CNS, 72.4% in the experiment on SF-539 CNS, 106% with UACC-257 melanoma and 114% with M14 melanoma.

`Nc1cccc(-n2c(COc3ccc(I)cc3)nc3ccccc32)c1`: the growth with DU-145 prostate is 96.2% and 95.5%; in the experiment on K-562 leukemia it was 61.5% and 99.3%; in the experiment on MALME-3M melanoma it was 82.2% and 96.1%; with MDA-MB-231 breast, 56% and 102%; in the experiment on RXF 393 renal it was 82.3% and 106%; in the experiment with SF-268 CNS, 74.4% and 96.5%. For the same compound, the growth is 89.8% and 101% in the experiment with SF-295 CNS; 79.7% and 97.7% in the experiment on SF-539 CNS; 99% and 101% in the experiment with UACC-257 melanoma; 91.5% and 108% with M14 melanoma.
